The assay has as its target T1, MutS (Cy5-labeled) (Escherichia coli, UniProt P23909 P23909:1-853).
T1 sequence: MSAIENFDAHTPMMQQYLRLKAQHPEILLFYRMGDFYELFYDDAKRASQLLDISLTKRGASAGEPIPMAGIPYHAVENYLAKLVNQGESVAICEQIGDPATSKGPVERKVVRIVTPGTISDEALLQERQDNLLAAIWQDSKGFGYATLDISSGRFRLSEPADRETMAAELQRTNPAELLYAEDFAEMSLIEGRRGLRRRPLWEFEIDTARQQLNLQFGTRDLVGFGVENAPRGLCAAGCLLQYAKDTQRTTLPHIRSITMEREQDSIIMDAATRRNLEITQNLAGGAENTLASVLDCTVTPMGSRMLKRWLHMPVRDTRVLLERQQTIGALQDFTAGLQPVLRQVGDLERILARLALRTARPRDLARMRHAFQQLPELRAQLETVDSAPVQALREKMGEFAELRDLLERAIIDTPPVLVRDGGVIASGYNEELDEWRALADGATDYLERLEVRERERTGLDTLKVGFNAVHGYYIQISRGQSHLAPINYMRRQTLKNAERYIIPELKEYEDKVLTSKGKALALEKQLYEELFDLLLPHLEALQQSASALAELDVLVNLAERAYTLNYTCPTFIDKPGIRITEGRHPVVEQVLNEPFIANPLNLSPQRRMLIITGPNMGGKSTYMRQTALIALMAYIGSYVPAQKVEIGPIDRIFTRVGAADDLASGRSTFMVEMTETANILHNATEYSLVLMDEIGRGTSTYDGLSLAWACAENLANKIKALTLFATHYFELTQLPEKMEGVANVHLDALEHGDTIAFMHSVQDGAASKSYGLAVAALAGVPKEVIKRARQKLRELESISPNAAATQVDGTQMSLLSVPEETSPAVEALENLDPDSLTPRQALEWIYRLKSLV
Kind of assay: agarose chip. To be noted: tags: Cy5 nonspecific amine label; also Gene Check unlabeled in EMSA; label: 5'-biotin, 5'-Cy3.

B1: p53 AT (dsDNA)
DNA 1: AAAGTTCCTGCATGGGCGGCATGAACCGGAGGCCCATC
DNA 2: AGGATGGGCCTCCGGTTCATGCCGCCCATGCAGGAACT
For the molecule B1, the binding signal amounted to 48.7 fluorescence units.

B2: bcl AT (dsDNA)
DNA 1: AAGGTCGCGGGATGCGGCTGGATGGGGCGTGTGCCCGGG
DNA 2: AGCCCGGGCACACGCCCCATCCAGCCGCATCCCGCGACC
Consider B2, for which the binding signal was 51.2 fluorescence units.

B3: MSH AT (dsDNA)
DNA 1: AACCTTTCTCCAAAATGGCTGGTCGTACATATGGAACAG
DNA 2: ACCTGTTCCATATGTACGACCAGCCATTTTGGAGAAAGG
B3 gave a binding signal of 45.9 fluorescence units.

B4: Brc AT (dsDNA)
DNA 1: AAATGTTATTACGGCTAATTGTGCTCACTGTACTTGGAA
DNA 2: CATTCCAAGTACAGTGAGCACAATTAGCCGTAATAACAT
In turn, B4 gave a binding signal of 52.4 fluorescence units.

B5: Rb AT (dsDNA)
DNA 1: AAATAAGATCAAATAAAGGTGAATCTGAGAGCCATGCAA
DNA 2: CCTTGCATGGCTCTCAGATTCACCTTTATTTGATCTTAT
B5 had a binding signal of 59.6 fluorescence units.

B6: Met AT (dsDNA)
DNA 1: AACTATAGTATTCTTTATCATACATGTCTCTGGCAAGAC
DNA 2: TGGTCTTGCCAGAGACATGTATGATAAAGAATACTATAG
For B6, the binding signal was determined as 46.3 fluorescence units.

B7: APC AT (dsDNA)
DNA 1: AAGATCTTCAGCTGACCTAGTTCCAATCTTTTCTTTTAT
DNA 2: AAATAAAAGAAAAGATTGGAACTAGGTCAGCTGAAGATC
B7 came in with a binding signal of 40.5 fluorescence units.
